PubChem BioAssay AID485313 (National Center for Advancing Translational Sciences (NCATS), 2010)
About 7,600 (2.4%) of roughly 320,000 compounds were called active. Entries that show only a call come without a potency. About 3% were inconclusive and are not listed. Calls come from the whole dose curve; as a rule, active = well fitted activation curve with a large enough effect; inconclusive = small, poorly fitted or top-dose-only effect; inactive = no such curve, though single readings can be large or run the other way. The full list was thinned out, with actives kept by preference.

assay: qHTS Assay for NPC1 Promoter Activators; conditions: Huh7 NPC1 promoter luciferase reporter, 24 h; series mostly up to 9.22 µM; note: nearly all actives have a fitted effect of over 60% in size
Source text: NIH Chemical Genomics Center [NCGC] NIH Molecular Libraries Probe Production centers Network [MLPCN] MLPCN Grant: MH089375-01A1 Assay Submitter (PI): Yiannis A. Ioannou NCGC Assay Overview: Niemann Pick Type C (NPC) is a rare neurodegenerative lipidosis that is characterized by lipid storage in the endosomal/lysosomal system. Treatment modalities for this devastating disease are currently non-existent due to the severe obstacles associated with accessing the central nervous system with proteins or genes. The majority of mutations causing NPC disease are missense mutations that are distributed throughout the length of the NPC1 protein, with the most prevalent being the I1061T allele. Although NPC1 mutant proteins may be functional, they are typically trapped in the ER due to misfolding. […] We have developed and optimized a cell based luciferase reporter assay in 1536 well format for the identification of up-regulators of the mutant NPC1 promoter.
The NPC1 promoter is cloned in front of the luciferase reporter gene, therefore NPC promoter activation results in luciferase expression. Frozen stock of the NPC1 promoter transfected Huh7 cells were obtained from the laboratory of Dr. Yiannis Ioannou (The Mount Sinai School of Medicine, New York, NY). Cells were propagated and maintained at NCGC in medium containing RPMI-1640 supplemented with 10% FBS, 2mM L-glutamine, and 50ug/ml penicillin/streptomycin. Cells were harvested in and plated for assays in OP-MEM I reduced-serum medium supplemented with 10% FBS. The Amplite luciferase reporter gene assay kit was purchased from ABD Bioquest and prepared/stored according to manufacturers recommendations. qHTS Assay Setup: 1.#Dispensed 5ul of Huh7 cells stably expressing NPC1-luciferase at a density of 1500 cells per well 1536-well plates. 2.#Incubate cells at 37C, 5% CO2, and 95% humidity for 2 hours. 3.#Transferred 23nl per well of compound in DMSO solution. 4.#Incubated at 37C, 5% CO2, and 95% humidity for 24 hours. 5.#Dispensed 3ul per well of Amplite reagent(ABD Bioquest) per well. 6.#Incubate at ambient for 10 minutes. 7.#Read using the luminescence protocol on the ViewLux plate reader (Perkin Elmer).
Potency is the fitted concentration of half-maximal effect.

Row | SMILES | Potency
1 | CN(C)C(=O)Oc1ccc(OCc2cccc[n+]2C)cc1 | inactive
2 | CC[C@H]1CN2CCc3cc(OC)c(OC)cc3[C@@H]2C[C@@H]1C[C@H]1NCCc2cc(OC)c(OC)cc21 | inactive
3 | CC(=O)Oc1ccccc1C(=O)Nc1ncc([N+](=O)[O-])s1 | 501 nM (active)
4 | CCOC(=O)c1c(-c2ccccc2)oc2ccc(OC(=O)N(C)C)cc12 | inactive
5 | CN(C)C(=O)Oc1ccc2c(c1)O/C(=C\c1ccccc1)C2=O | 1580 nM (active)
6 | CCOC(=O)c1ncn2c1[C@@H]1CCCN1C(=O)c1cc(OC)ccc1-2 | inactive
7 | CC(=O)NBr | inactive
8 | CC(=O)c1c(O)c(C)c(O)c(Cc2c(O)c3c(c(C(=O)/C=C/c4ccccc4)c2O)OC(C)(C)C=C3)c1O | inactive
9 | CNCC[C@H](Oc1ccc(C(F)(F)F)cc1)c1ccccc1 | inactive
10 | CN(C)c1ccc(NC(=O)CN2C3CCCC2CC(NC(=O)c2ccccc2)C3)cc1 (stereo not given) | inactive
